T cruzi growth-1 – T. cruzi intracellular proliferation inhibitors, primary screen, cell-based, beta-gal Tulahuen parasites, NIH3T3 host, luminescence | AID 624255, 2012 | 77,000 tested, 5.9% active | inhibition, % at 8.34 µM | T. cruzi beta-gal in NIH3T3, GalScreen luminescence, 90 h;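 active means mean inhibition above about 93%, with at least 55% of replicates each passing it, limit read from the data, passing the limit was not always enough; inconclusive means only one of those two conditions holds; inactive means neither condition holds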
C diff growth – C. difficile growth inhibitors, primary screen, HTS; Clostridium difficile clinical isolate growth, OD600, 24 h; hits give low values; growth activity, negative = inhibition, % at 16 µg/mL (by protocol); 86,000 tested, 0.25% active;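 active means mean growth activity at or below -80% and every replicate also at or below -80%; inconclusive means mean at or below -80% but some replicate above -80%; inactive means mean growth activity above -80%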
Pf Dd2 growth – P. falciparum Dd2 growth inhibitors, primary screen, SYBR Green fluorescence, single dose replicates; 72 h; hits give low values; activity change, % at 10 µM; 94,000 tested, 2.3% active; in the data active means activity change below about -80%; inconclusive means no clear call, values can overlap the other calls
T cruzi growth-2 – T. cruzi intracellular proliferation inhibitors, confirmation, cell-based, NIH3T3 host, beta-gal parasite, luminescence, cherry-pick | T. cruzi beta-gal in NIH3T3, GalScreen luminescence, 90 h | inhibition, % at 8.35 µM | shares compounds with T cruzi growth-1 | 5,600 tested, 72% active;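 active means mean replicate inhibition above about 95% and at least 55% of replicates individually reaching it, limit read from the data; inconclusive means only one of the two criteria is met; inactive means neither criterion is met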
T cruzi growth-3 – inhibitors of intracellular T. cruzi replication, confirmation, NIH3T3 host cells, beta-gal parasites, cherry-pick, set 2; T. cruzi beta-gal in NIH3T3, GalScreen luminescence, 90 h; 5,600 tested, 21% active; inhibition, % at 2.09 µM; shares compounds with T cruzi growth-1; AID 651740, 2012;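 active means mean inhibition above about 95%, with at least 55% of replicates also reaching it, limit read from the data; inconclusive means meets just one of the two conditions; inactive means meets neither condition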
NIH3T3 tox – cytotoxicity in mouse NIH/3T3 fibroblasts, confirmation, cytotoxicity control for T. cruzi proliferation inhibitor project, cell-based, cherry-pick, single point | shares compounds with T cruzi growth-1 | NIH/3T3 viability, CellTiter-Glo ATP luminescence, 90 h | cytotoxicity (signal decrease), % at 8.35 µM | 5,600 tested, 14% active | AID 651742, 2012;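 active means mean signal decrease across replicates above about 35% based on untreated-well scatter, with enough replicates individually passing, limit read from the data; inconclusive means no rule stated though some were filed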
NIH3T3 tox 2 – NIH/3T3 fibroblast cytotoxicity, confirmation, cytotoxicity control, cell-based, cherry-pick, single point, set 2; shares compounds with T cruzi growth-1; NIH/3T3 viability, CellTiter-Glo ATP luminescence, 90 h; inhibition, % at 24.9 µM; 5,600 tested, 56% active;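 active means mean loss of cell viability signal at or above a set limit, and enough replicates individually reaching it; inconclusive means meets only the mean limit or only the replicate share; inactive means meets neither condition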
Hits are given with their value; ! = not confirmed by another sample. Sampled rows, rich in hits. Any-hit rate of the full collection: about 6.7%.

C[C@@H]1CN([C@H](C)CO)C(=O)c2cc(C#Cc3ccccc3F)cnc2O[C@@H]1CN(C)C was read as T cruzi growth-1 98, C diff growth inactive, Pf Dd2 growth inactive, T cruzi growth-2 inactive, T cruzi growth-3 inactive, NIH3T3 tox inactive and NIH3T3 tox 2 inconclusive.
For CN(C)C(=O)c1ccc(-c2ccc3c(c2)[C@H]2[C@H](CCN2C(=O)C2CCOCC2)[C@@H](CO)N3C)cc1 the results were T cruzi growth-1 101, C diff growth inactive, Pf Dd2 growth inactive, T cruzi growth-2 98, T cruzi growth-3 inactive, NIH3T3 tox inactive and NIH3T3 tox 2 inactive.
C[C@@H]1CN([C@H](C)CO)C(=O)c2cc(C#Cc3ccccc3)cnc2O[C@@H]1CN(C)S(=O)(=O)c1ccccc1F was read as T cruzi growth-1 inactive, C diff growth inactive and Pf Dd2 growth inactive.
C[C@H]1CCCCO[C@@H](CN(C)C(=O)Nc2ccc(C(F)(F)F)cc2)[C@@H](C)CN([C@@H](C)CO)C(=O)c2cc(N(C)C)ccc2O1 was read as T cruzi growth-1 inconclusive, C diff growth inactive, Pf Dd2 growth inactive, T cruzi growth-2 103.1, T cruzi growth-3 inactive, NIH3T3 tox inactive and NIH3T3 tox 2 inactive.
For COc1ccc(-c2ccc3c(c2)[C@H]2[C@H](CCN2C(=O)c2cnccn2)[C@H](CO)N3)cc1 the results were T cruzi growth-1 108, C diff growth inactive, Pf Dd2 growth inactive, T cruzi growth-2 105, T cruzi growth-3 112, NIH3T3 tox inactive and NIH3T3 tox 2 inactive.
Screening CN1[C@@H]2c3ccc(-c4ccccc4)c(=O)n3C[C@@H]2[C@@H](CO)[C@@H]1C(=O)Nc1ccccc1 returned T cruzi growth-1 101, C diff growth inactive, Pf Dd2 growth inactive, T cruzi growth-2 inactive, T cruzi growth-3 inactive, NIH3T3 tox inactive and NIH3T3 tox 2 inactive.
`C[C@@H]1CN([C@@H](C)CO)C(=O)c2cc(NC(=O)Nc3ccc4c(c3)OCO4)ccc2O[C@@H]1CN(C)Cc1ccc(Cl)c(Cl)c1` gave T cruzi growth-1 inconclusive, Pf Dd2 growth inactive, T cruzi growth-2 97.5, T cruzi growth-3 inactive, NIH3T3 tox 56.6 and NIH3T3 tox 2 89.6.
For C[C@@H]1CN([C@H](C)CO)C(=O)c2cc(NC(=O)Nc3ccccc3)ccc2O[C@H]1CN(C)Cc1ccncc1 the results were T cruzi growth-1 inactive, C diff growth inactive and Pf Dd2 growth inactive.
O=C(C[C@H]1C[C@@H]2c3cc(NC(=O)CC4CC4)ccc3O[C@@H]2[C@@H](CO)O1)NCc1ccc(-c2ccccc2)cc1 was read as T cruzi growth-1 inactive, C diff growth inactive and Pf Dd2 growth inactive.
For Cc1noc(C)c1S(=O)(=O)N(C)C[C@@H]1OCCCC[C@@H](C)Oc2ccc(NC(=O)Nc3ccccc3)cc2C(=O)N([C@@H](C)CO)C[C@H]1C the results were C diff growth inactive and Pf Dd2 growth inactive.
Screening C[C@@H]1CCCCO[C@H](CN(C)Cc2ccc(C(F)(F)F)cc2)[C@H](C)CN([C@H](C)CO)C(=O)c2cc(NC(=O)Nc3ccc(C(F)(F)F)cc3)ccc2O1 returned T cruzi growth-1 inactive, C diff growth inactive and Pf Dd2 growth inactive.
`CC(C)NC(=O)Nc1ccc2c(c1)CC(=O)N([C@@H](C)CO)C[C@@H](C)[C@H](CN(C)S(C)(=O)=O)O2` gave T cruzi growth-1 inactive, C diff growth inactive and Pf Dd2 growth inactive.
C[C@@H]1CN([C@H](C)CO)C(=O)c2cccc(NC(=O)C3CC3)c2O[C@H]1CN(C)C(=O)Nc1ccc(C(F)(F)F)cc1 was read as T cruzi growth-1 inactive, C diff growth inactive and Pf Dd2 growth inactive.
For C[C@@H]1CCCCO[C@H](CN(C)S(=O)(=O)c2ccc(F)cc2)[C@@H](C)CN([C@@H](C)CO)C(=O)c2cc(NC(=O)Cc3ccccc3)ccc2O1 the results were T cruzi growth-1 inactive and Pf Dd2 growth inactive.
`CN(C)c1ccc2c(c1)[C@H]1C[C@@H](CC(=O)NCc3ccc(Oc4ccccc4)cc3)O[C@@H](CO)[C@H]1O2` gave T cruzi growth-1 108, C diff growth inactive, Pf Dd2 growth inactive, T cruzi growth-2 inactive, T cruzi growth-3 inactive, NIH3T3 tox inactive and NIH3T3 tox 2 inactive.
For C[C@@H]1CN([C@H](C)CO)C(=O)Cc2cc(NC(=O)CCN3CCOCC3)ccc2O[C@@H]1CN(C)C(=O)Nc1cccc2ccccc12 the results were T cruzi growth-1 inactive, C diff growth inactive and Pf Dd2 growth inactive.
CN(C)C(=O)c1ccc(-c2ccc3c(c2)[C@H]2[C@H](CCN2C(=O)C2CC2)[C@@H](CO)N3C)cc1 was read as T cruzi growth-1 102, C diff growth inactive, Pf Dd2 growth inactive, T cruzi growth-2 101, T cruzi growth-3 99, NIH3T3 tox inactive and NIH3T3 tox 2 inactive.
`C[C@H]1CN([C@@H](C)CO)C(=O)Cc2cc(NC(=O)Nc3cccc4ccccc34)ccc2O[C@H]1CN(C)Cc1ccc(-c2ccccc2)cc1` gave T cruzi growth-1 inactive, C diff growth inactive and Pf Dd2 growth inactive.
For C[C@@H]1CCCCO[C@@H](CN(C)S(=O)(=O)c2ccc(F)cc2)[C@@H](C)CN([C@@H](C)CO)C(=O)c2cc(NC(=O)C3CCCCC3)ccc2O1 the results were T cruzi growth-1 inactive, C diff growth inactive and Pf Dd2 growth inactive.
`CCC(=O)N1CCCCN2[C@H](CO)[C@H](c3ccc(-c4ccc(F)cc4)cc3)[C@@H]2C1` gave T cruzi growth-1 106, C diff growth inactive, Pf Dd2 growth inactive, T cruzi growth-2 inactive, T cruzi growth-3 inactive, NIH3T3 tox inactive and NIH3T3 tox 2 54.
Screening C[C@@H]1CN([C@@H](C)CO)C(=O)c2cc(NS(=O)(=O)c3ccc(Cl)cc3)ccc2O[C@H]1CN(C)Cc1ccc2c(c1)OCO2 returned T cruzi growth-1 inactive, C diff growth inactive and Pf Dd2 growth inactive.
For O=C(C[C@H]1CC[C@@H](NC(=O)Nc2ccc3c(c2)OCO3)[C@H](CO)O1)NCc1ccccc1 the results were T cruzi growth-1 inactive, C diff growth inactive and Pf Dd2 growth inactive.
`C[C@@H]1CCCCO[C@H](CN(C)CC2CCCCC2)[C@@H](C)CN([C@H](C)CO)C(=O)c2cc(NC(=O)Nc3ccccc3)ccc2O1` gave T cruzi growth-1 109, C diff growth inactive, Pf Dd2 growth inactive, T cruzi growth-2 112, T cruzi growth-3 inactive, NIH3T3 tox inactive and NIH3T3 tox 2 95.
CC(=O)N1[C@@H](CO)[C@@H]2c3ccccc3N(S(=O)(=O)c3ccc(F)cc3)C[C@@H]21 was read as T cruzi growth-1 inactive, C diff growth inactive and Pf Dd2 growth inactive.
Screening COc1ccc2c3c(n(C)c2c1)[C@H](CO)N(C(C)=O)CC31CN(C(=O)Nc2ccccc2F)C1 returned C diff growth inactive and Pf Dd2 growth inactive.

Bioassay records as filed in PubChem BioAssay.
